# Laboratory results from publication PMC4336329 (PLoS ONE, 2015).
# The whole screen tested about 310,000 compounds, of which about 14,000 (4.5%) showed an effect of 50% or more. Effects have a minus sign here. Shown is part of a subset that was picked to be rich in strong results.
# Molecular target: human ether-à-go-go-related gene (hERG) potassium channel (human, UniProt Q12809)
# Assay: primary screen, population patch clamp on CHO cells stably expressing hERG; higher = less effect of the substance
# 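Note: peak tail current of the secondary pulse compared with the same well before compound.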
# Chain of human ether-à-go-go-related gene (hERG) potassium channel (Q12809 whole entry, looked up): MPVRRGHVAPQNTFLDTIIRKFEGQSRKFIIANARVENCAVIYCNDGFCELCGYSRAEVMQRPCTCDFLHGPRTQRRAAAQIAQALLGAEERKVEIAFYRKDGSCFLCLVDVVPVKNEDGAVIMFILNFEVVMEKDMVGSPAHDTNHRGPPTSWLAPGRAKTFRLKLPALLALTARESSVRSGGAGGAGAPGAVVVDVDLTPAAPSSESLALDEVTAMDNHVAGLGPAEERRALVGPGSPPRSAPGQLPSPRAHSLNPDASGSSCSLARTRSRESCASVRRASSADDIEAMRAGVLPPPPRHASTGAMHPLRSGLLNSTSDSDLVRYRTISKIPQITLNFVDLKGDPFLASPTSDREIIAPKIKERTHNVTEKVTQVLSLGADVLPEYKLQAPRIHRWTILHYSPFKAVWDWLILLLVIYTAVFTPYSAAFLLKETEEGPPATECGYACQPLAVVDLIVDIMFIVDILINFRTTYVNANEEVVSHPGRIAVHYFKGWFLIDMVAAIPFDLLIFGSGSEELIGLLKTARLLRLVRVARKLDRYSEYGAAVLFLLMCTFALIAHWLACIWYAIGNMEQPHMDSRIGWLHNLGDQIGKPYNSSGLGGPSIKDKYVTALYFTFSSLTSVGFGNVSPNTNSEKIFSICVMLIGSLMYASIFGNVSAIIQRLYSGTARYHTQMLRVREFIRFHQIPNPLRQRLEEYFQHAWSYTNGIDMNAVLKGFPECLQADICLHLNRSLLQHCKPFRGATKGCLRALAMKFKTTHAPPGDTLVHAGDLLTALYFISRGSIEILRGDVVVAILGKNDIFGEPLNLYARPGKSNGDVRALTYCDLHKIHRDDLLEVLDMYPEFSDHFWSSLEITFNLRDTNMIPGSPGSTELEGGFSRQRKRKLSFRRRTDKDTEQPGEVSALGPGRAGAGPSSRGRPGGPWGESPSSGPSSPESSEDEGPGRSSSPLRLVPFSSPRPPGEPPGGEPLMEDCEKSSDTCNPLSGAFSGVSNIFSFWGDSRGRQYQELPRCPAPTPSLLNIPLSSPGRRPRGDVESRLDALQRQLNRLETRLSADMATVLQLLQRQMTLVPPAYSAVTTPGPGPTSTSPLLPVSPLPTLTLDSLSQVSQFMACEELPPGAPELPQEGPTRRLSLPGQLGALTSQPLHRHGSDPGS
row,SMILES,"hERG current change (%, negative = inhibition) at 10uM"
1,CCCCn1c(NCc2ccc(N(C)C)cc2)nc2ccccc21,-43.7%
2,CCCCNC(=O)CSc1nnc(-c2cccc(S(=O)(=O)N3CCOCC3)c2)o1,-18.1%
3,COc1ccc(S(=O)(=O)N(CC(=O)N2CCN(C)CC2)C2CCCCC2)cc1OC,-7.66%
4,CCCNC(=O)COc1ccc2c(=O)c(Oc3ccccc3F)coc2c1,-61.6%
5,O=C(COC(=O)/C=C/C(=O)OCC(=O)Nc1ccccc1F)Nc1ccccc1F,12.9%
6,O=C(Nc1nnc(Cc2ccccc2F)s1)c1ccccc1Cl,12.6%
7,COc1cc(OC)cc(C(=O)NNC(=O)Cc2ccc(OC)c(S(=O)(=O)N3CCOCC3)c2)c1,-1.89%
8,Nc1nonc1-n1nnc(C(=O)N/N=C/c2ccc(OCc3ccccc3)cc2)c1CN1CCCCC1,7.17%
9,COc1ccc(OCC(=O)N(Cc2cccs2)C2CCS(=O)(=O)C2)cc1 (stereo not drawn),-6.75%
10,CCC(C)NC(=O)CCc1c(C)nc2c(c(C)nn2-c2ccccc2)c1C (stereo not drawn),-1.82%
11,Cc1c(C(=O)N2CCN(c3ccc(F)cc3)CC2)sc2nc(-c3ccccc3)cn12,-13.4%
12,O=[N+]([O-])c1ccc(/C=N/Nc2nc(-c3ccccc3)c3cc(Br)ccc3n2)o1,-4.84%
13,N=c1c2c3c(sc2nc2n1CCCCC2)CCCC3,-45.2%
14,C=CCN(c1ccccc1)S(=O)(=O)c1cccc(C(=O)NCC(c2ccc(F)cc2)N2CCOCC2)c1 (stereo not drawn),-29.6%
15,CC(=O)c1ccc(OCC(=O)N2CCCC(N3CCN(c4ccccc4C)CC3)C2)cc1 (stereo not drawn),-75.2%
16,CC(C)[C@H]1CN=C2N(CCNC(=O)CCC3CCCCC3)[C@H](Cc3ccc(O)cc3)CN21,-40.2%
17,CCN1C(=O)/C(=C/c2cccs2)N(C)C1=S,-7.99%
18,CC(C)c1c(C(=O)N/N=C/c2ccc(-c3ccccc3)cc2)nnn1-c1nonc1N,26.6%
19,C=C(C)c1cccc(C(C)(C)NC(=O)NC2CN3CCC2CC3)c1 (stereo not drawn),1.14%
20,N#Cc1cc2c(nc1SCC(=O)O)CCCCC2,3.05%
21,CCCc1cc(=O)oc2cc(C)cc(OC(C)C(=O)NCc3ccncc3)c12 (stereo not drawn),-69.5%

row,SMILES,"hERG current change (%, negative = inhibition) at 10uM"
1,CCCN(C(=O)C(C)Oc1cccc(Cl)c1)c1c(N)n(Cc2ccccc2)c(=O)[nH]c1=O (stereo not drawn),1.41%
2,C/C(=N\NC(=O)c1nnn(-c2nonc2N)c1CN1CCCCCC1)c1ccc(Br)cc1,24.6%
3,CCN1CCN(C(=S)Nc2ccc([N+](=O)[O-])cc2)CC1,-26.6%
4,CCCn1c(NCc2ccc3c(c2)OCO3)nc2ccccc21,12.6%
5,COc1ccc(C(=O)N2CCCC(CCC(=O)NCc3ccc(F)c(F)c3)C2)cc1F (stereo not drawn),-22.8%
6,O=S(=O)(Nc1ccc2c(c1)nc1n2CCN(Cc2ccccc2)C1)c1ccccc1,-40.1%
7,CN1CCN(C(=O)/C(=C/c2ccc([N+](=O)[O-])cc2)NC(=O)c2ccccc2)CC1,-81.5%
8,CCOc1ccccc1N1CCN(Cc2ccco2)CC1,-14.9%
9,O=C(Nc1ccc2c(c1)OCO2)c1cc(-c2ccccc2Cl)on1,15.3%
10,O=C(NCCc1ccccn1)C1CCCN(S(=O)(=O)Cc2ccccc2)C1 (stereo not drawn),9.26%
11,Cn1c(=O)c2c(nc(N/N=C/c3cccnc3)n2Cc2ccc(F)cc2)n(C)c1=O,-16.8%
12,CCCCC1(C(=O)OC)NC(c2ccc(O)cc2)C2C(=O)N(c3ccccc3)C(=O)C21 (stereo not drawn),2.03%
13,O=C(CN1CCN(Cc2ccccc2)C1=O)NCCCN1CCOCC1,5.12%
14,COc1ccc(N2CC(C)Cn3c2nc2c3c(=O)[nH]c(=O)n2C)cc1 (stereo not drawn),-24.3%
15,CC(O)c1nc2ccccc2n1CCCOc1ccccc1 (stereo not drawn),-7.48%
16,Clc1c(-c2nnc3n2CCC3)sc2ccccc12,10.4%
17,O=C(NC1CCCCCC1)c1ccc2c(=O)n3c(nc2c1)CCCCC3,-51%
18,CCN1CCN(c2ccc([N+](=O)[O-])cc2C=C2C(=O)NC(=O)NC2=O)CC1,-66.3%
19,Cc1ccn2c(CN(C)CCn3nc(C)cc3C)c(C(=O)N3CCCCCC3)nc2c1,4.86%
20,CCCOc1cccc(C(=O)NC(=S)Nc2ccc(N3CCN(C)CC3)cc2)c1,1.67%
21,O=[N+]([O-])c1ccccc1OCC(O)CN1CCN(CC(O)COc2ccccc2[N+](=O)[O-])CC1 (stereo not drawn),-60.2%

row,SMILES,"hERG current change (%, negative = inhibition) at 10uM"
1,COc1ccc(CNC(=O)COC(=O)/C=C/c2cccc(Br)c2)cc1OC,30.1%
2,NC(=O)[C@H]1CC2(CC(c3cccc(NC(=O)COc4ccc(Cl)cc4)c3)=NO2)CN1C(=O)c1ccc(Cl)cc1 (stereo partly drawn),-9.96%
3,COc1ccc(-n2cc(-c3ccc(OC)c(OC)c3)[nH]c2=S)cc1,6.1%
4,COc1ccc(OCCC(=O)Nc2ccccc2)cc1,-6.83%
5,CC(=O)c1cccc(S(=O)(=O)NCC(c2ccco2)N2CCCCC2)c1 (stereo not drawn),-24.1%
6,CCOC(=O)C1CCN(C(=O)c2ccc(OCC)c(OCC)c2)CC1,-79.4%
7,COC(=O)Cc1ccc(NC(=S)N2CCN(CCO)CC2)cc1,3.63%
8,COCCNC(=O)CCC1CCN(Cc2cccc(Oc3ccccc3)c2)CC1,-55.3%
9,CC(C)C[C@H]1CN=C(Nc2ccccc2)N1CCc1ccc(F)cc1,-62.4%
10,CCOc1ccc(C(=O)NC2CC3CCCC(C2)N3Cc2ccccc2)cc1 (stereo not drawn),-57.5%
11,Cc1ccccc1C(=O)c1cccn1CC(=O)NCCC1=CCCCC1,20.5%
12,O=C(CSc1nnc(-c2cccnc2)n1-c1ccccc1)Nc1ccc2c(c1)OCO2,-6.74%
13,O=C(COc1ccc(C(=O)c2ccccc2)cc1)NCc1ccc(F)cc1,-6.64%
14,O=C(c1ccsc1)N1CCCC(N2CCN(c3cccc(Cl)c3)CC2)C1 (stereo not drawn),-47.1%
15,Cc1ccc(NC(=O)CN2CCOCC2)c(Br)c1,-9.76%
16,O=C1NC(=S)N(c2ccc(Cl)cc2)C(=O)/C1=C/N1CCN(C(=O)c2ccco2)CC1,7.25%
17,CN1CCN(C(=O)c2cnn(-c3ccccc3)c2NC(=O)c2ccc([N+](=O)[O-])cc2)CC1,-51.6%
18,CCCCn1c(SCC(=O)N(CC)C2CCS(=O)(=O)C2)nc2cc(S(N)(=O)=O)ccc21 (stereo not drawn),-5.49%
19,C#CCOCCOCCOCCNc1nc(N2CCN(C(=O)[C@H](CCC(=O)O)n3cc(C(N)Cc4ccc(O)cc4)nn3)CC2)nc(N2CCN(C(=O)[C@H](Cc3cc4ccccc4[nH]3)n3cc(C(N)[C@H](C)CC)nn3)CC2)n1.Cl (stereo partly drawn),5.43%
20,CC1=CC(C)(C)N(C(=O)CSc2nnc(N)s2)c2ccccc21,6.19%
21,CC(=O)N1CCN(c2ccc([N+](=O)[O-])c(NCC3CCCO3)c2)CC1 (stereo not drawn),-18.3%

row,SMILES,"hERG current change (%, negative = inhibition) at 10uM"
1,CCOc1cc(/C=N/NC(=O)c2ccc(O)cc2)ccc1Oc1nc(Cl)ncc1F,-7.77%
2,Cc1ccc(N(C)S(=O)(=O)c2ccc(-c3ccc(=O)[nH]n3)s2)cc1C,13.7%
3,O=C(CSc1ccc(F)cc1)N1CCOCC1,16.2%
4,CCc1ccc2[nH]c(=O)c(CN(CCCO)C(=O)NCc3ccccc3)cc2c1,-13%
5,Cc1ccc(-n2c(=O)[nH]c3ncccc3c2=O)cc1,30.2%
6,COc1cc(/C=N/NC(=O)C(NC(=O)c2ccccc2)c2n[nH]c(=O)c3ccccc23)ccc1OCC(N)=O (stereo not drawn),5.88%
7,N=c1c2c(-c3ccccc3)c(-c3ccccc3)oc2ncn1CCN1CCOCC1,-70.8%
8,Cc1cc(C)n(CC(=O)NNC(=O)COc2ccc(Cl)cc2Cl)n1,3.06%
9,Nc1nnc(SCC(=O)Nc2ccc(Cl)c(C(=O)O)c2)s1,19.8%
10,CCOc1ccc(CNCCc2ccc3c(c2)OCO3)cc1,-77.2%
11,Cc1cccc(OCC(O)CN2CCN(S(=O)(=O)c3ccc(C)cc3C)CC2)c1 (stereo not drawn),-17.5%
12,CCOc1ccc(C(=O)Nc2ccc(N3CCCC3)cc2)cc1,3.89%
13,CN(C)c1ncc(CN2CCC(CO)(CCCc3ccccc3)CC2)s1,-51.3%
14,O=C(NCc1ccco1)c1cc2sccc2n1Cc1ccccc1,-15.7%
15,Cc1ccc(C)c(Cn2nnc3c(=O)[nH]c(C(=O)Nc4ccc(F)cc4)nc32)c1,28.5%
16,Cc1ccccc1-c1nnc(SCC(=O)NCc2ccc3c(c2)OCO3)n1C,-8.1%
17,COCc1cc(C)n(CC(=O)NCC2CCCO2)c(=O)c1C#N (stereo not drawn),12%
18,CC(C)CCN1CCN(C/C=C/c2ccco2)CC1CCO (stereo not drawn),-57.1%
